Screens from PubChem BioAssay.
In the library only some 14% were active in any assay of this set; here they are far more common.
HCV inh: qHTS Assay for Inhibitors of Hepatitis C Virus (HCV); AID 651820, 2012; Huh7.5.1 HCVcc-Cre infection, luciferase reporter, 44 h; Potency, µM (top dose mostly 41.8 µM), for inactives: top-dose activity change, negative = inhibition, most hits filed as inhibitors; 340,000 compounds, 3.4% hits; also: potency is read from the fitted curve at half-maximal effect
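HCVcc-Cre virus at an moi near 0.5 was added right after compound to cells cultured 4 h from seeding (1,000 cells/well). Luciferase activity was determined 44 h later, 15 min after substrate addition at RT.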
MARV entry inh: qHTS for inhibitors of binding or entry into cells for Marburg Virus. Marburg virus pseudotyped entry inhibition, cell reporter. Potency, µM (highest dose often 37.8 µM), for inactives: at the highest dose activity change, negative = inhibition, usual class: inhibitors. 300,000 compounds, 1.8% hits; calls by dose curve; tested in HEK293 cells; also: potency is read from the fitted curve at half-maximal effect
Lassa entry inh: qHTS for Inhibitors of binding or entry into cells for Lassa Virus; 300,000 compounds, 1.2% hits; Potency, µM (titrated, usually from 37.9 µM), for the others: at the highest dose activity change, negative = inhibition, hits mostly inhibitors; Lassa virus pseudotype entry inhibition, cell reporter; calls by dose curve; tested in HEK293 cells; also: potency is read from the fitted curve at half-maximal effect; nearly all actives have a fitted effect of over 50% in size
Pf growth 96h: Primary qHTS for delayed death inhibitors of the malarial parasite plastid, 96 hour incubation; AID 504834, 2011; Potency, µM (titrated, usually from 28.7 µM), without a hit: at the top dose activity change, negative = inhibition, actives largely listed as inhibitors; P. falciparum luciferase reporter growth, 96 h; 320,000 compounds, 6.9% hits; also: potency is read from the fitted curve at half-maximal effect
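Parasite growth measured via integrated firefly luciferase reporter in P. falciparum. Infected erythrocytes at 2% hematocrit, 0.05% parasitemia final were treated 96 hours at 37 C under 5% CO2, and luminescence was read.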
Pf growth 48h: Primary qHTS for delayed death inhibitors of the malarial parasite plastid, 48 hour incubation | P. falciparum luciferase growth in erythrocytes, 48 h | Potency, µM (top dose mostly 28.7 µM), for the others: at the highest dose activity change, negative = inhibition, most hits filed as inhibitors | 310,000 compounds, 5.9% hits | AID 504832, 2011; also: potency is read from the fitted curve at half-maximal effect
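Parasite viability was followed by luminescence of a genomically integrated firefly luciferase. Cultures held 0.1% parasitemia at 2% hematocrit (final), incubated under 5% CO2 at 37 C.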
HCMV antiviral: qHTS Assay for inhibitors of the human cytomegalovirus (HCMV) | HFF cells, HCMV-luciferase reporter, 72 h; hits give low values | activity change, negative = inhibition, % at 57.5 µM | 410,000 compounds, 4.5% hits; in the data active = activity change below about -60%; inconclusive = no clear call, values can overlap the other calls; inactive = above about -39%
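Inhibition of viral replication was scored as loss of reporter luminescence in HFFs infected with HCMV-luciferase (MOI 1 PFU/cell) for 72 h; compounds tested at 2 doses, normalized to buffer and Salinomycin controls.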
The depositor's hits bear a star; u = inconclusive; x = no result shown; + = active, no number; [ ] = another dose, or the depositor's remark. Unless noted, calls follow the shape of the dose curve; as a rule, active = well fitted inhibition curve with a large enough effect; inconclusive = small, poorly fitted or top-dose-only effect, or another doubt; inactive = no such curve, though single readings can be large or run the other way. % is scaled to controls: 0 for no effect and ±100 for the full control effect.

SMILES	HCV inh	MARV entry inh	Lassa entry inh	Pf growth 96h	Pf growth 48h	HCMV antiviral
O=C(Nc1ccc(N2CCN(C(=O)c3ccccc3)CC2)c(Cl)c1)c1ccco1	10µM*	u	u	-22%	8.3µM*	-33
CC(=O)Nc1ccc(C=NNc2nnc(NN=Cc3ccc(NC(C)=O)cc3)c3ccccc23)cc1	22µM*	u	1.6µM*	x	x	-6
COc1ccccc1Cc1nc2ccccc2nc1SCC(=O)Nc1ccccc1C(F)(F)F	x	x	29%[46.1 µM]	x	x	-38
CCOC(=O)C(CC)n1cnc2c(nnn2-c2ccccc2)c1=O (stereo not drawn)	11%	x	x	10%	0%	x
COc1ccc(N2Cc3cccc(C(=O)Nc4ccc(Cl)cc4)c3C2=O)cc1	x	-2%[46.1 µM]	14%[46.1 µM]	x	x	-9
Cc1ccsc1CNC(=O)C1(C)CCCN1CC(C)C (stereo not drawn)	x	x	x	x	x	-4
COc1cc(F)c(S(=O)(=O)Nc2c(C)n(C)n(-c3ccccc3)c2=O)cc1OC	x	x	0%[46.1 µM]	x	x	8
COc1ccc(CNCCc2ccc(Cl)cc2Cl)cc1	29%	13%	-8%	5.9µM*	7%	20
CCC(C)Sc1nnc(CSc2nc(C)cc(C)n2)n1C (stereo not drawn)	4%	-4%[46.1 µM]	-1%	13µM*	u	-23
COc1ccc(C(C)NC(=S)NCc2ccc(F)cc2)cc1 (stereo not drawn)	-20%	-16%[46.1 µM]	u	-31%	u	-26
CCOc1ccc(N2CC(O)(c3cccs3)[N+]3=C2CCCC3)cc1 (stereo not drawn)	-7%	5.6µM*	-1%	u	u	-9
Cc1ccc(S(=O)(=O)CC(=O)Nc2ccc(S(=O)(=O)Nc3ccccn3)cc2)cc1	15%	x	x	10%	-20%	9
CC(C)(C)c1ccc(C(=O)O/N=C(\N)c2ccccc2)cc1	u	x	x	u	-72%	-94*
CC(=O)Nc1ccc(SCC(=O)c2cc(C)n(-c3ccccc3F)c2C)cc1	u	6.5µM*	u	-23%	34%	-95*
C/C(=N\NC(=O)COc1ccc(C)cc1[N+](=O)[O-])c1cccs1	-16%	29%[46.1 µM]	8%	108%	31%	21
COc1cccc(C2Nc3ccccc3C(=O)N2Cc2ccccc2)c1 (stereo not drawn)	-10%	x	x	x	x	19
COc1ccc(C2C=C(c3ccc(C)c(C)c3)Nc3ncnn32)c(OC)c1OC (stereo not drawn)	u	5%	x	9.3µM*	x	u
Cc1nc2ccn(Cc3ccco3)c(=O)c2cc1C(=O)NCc1ccc(Cl)cc1	x	x	u	x	x	-38
CC(C)N(C(=O)CSc1nc2ccccc2n1Cc1ccccc1F)C(C)C	u	-26%	-22%	-22%	10µM*	-27
COc1ccc(NC(=O)Cc2nc3ccccc3[nH]2)cc1	16%	1%	10%	u	12µM*	-33
O=C(Nc1cccnc1)C1Cc2c(-c3ccco3)ccnc2O1 (stereo not drawn)	x	x	x	x	x	-14
C[C@@H]1COc2cccc(N3CCC[C@@H]3CO)c2S(=O)(=O)N1	x	x	x	x	x	0
COc1ccc(CC(=O)Nc2sc3c(c2C(=O)Nc2ccccc2)CCCCC3)cc1	x	x	-8%[46.1 µM]	x	x	u
CCOC(=O)c1c(C)[nH]c(C(=O)OCC(=O)Nc2sccc2C(N)=O)c1C	2.8µM*	2.2µM*	u	u	4.7µM*	-68*
CC(NC(=O)c1cc2ccccc2oc1=O)c1ccccc1 (stereo not drawn)	-12%	u	-10%[46.1 µM]	12µM*	11%	-29
SMILES	HCV inh	MARV entry inh	Lassa entry inh	Pf growth 96h	Pf growth 48h	HCMV antiviral
Cc1ccc(NC(=O)c2ccc3c(c2)CCN3S(C)(=O)=O)cc1	x	x	x	x	x	15
Cc1cccc(NC(=O)N2CCN(C(=O)c3nsc4ccccc34)CC2)c1C	x	x	1%[46.1 µM]	x	x	+
O=C(CSc1nnc(-c2c[nH]c3ccccc23)o1)N1c2ccccc2CCc2ccccc21	7.9µM*	u	u	65%	u	-89*
COc1ccc(-c2cn3c(n2)sc2cc(C(=O)NC4CCCCC4)ccc23)cc1	x	x	8%[46.1 µM]	x	x	x
Cc1ccc(C)c(-c2cc(C(=O)Nc3cccnc3)c3ccccc3n2)c1	x	11µM*	-6%	2.1µM*	12µM*	-7
COC(=O)c1c(NC(=O)/C=C/C(=O)O)sc(C)c1-c1ccc(C(C)C)cc1	4%	-16%[46.1 µM]	5.6µM*	-5%	u	u
Cc1ccc(-c2csc(NC(=O)c3ccc(S(=O)(=O)N4CCc5ccccc54)cc3)n2)cc1	4.5µM*	-33%	-10%	13µM*	10µM*	u
CCC1Nc2ncnc(N3CCOCC3)c2N(Cc2ccccc2)C1=O (stereo not drawn)	8%	x	x	29%	u	0
CCCCCCN(C(=O)CCCCCN1C(=O)NC(c2ccc([N+](=O)[O-])cc2)C(C(=O)OCc2ccccc2)=C1C)C(C(=O)NCCCC)c1ccc(OCC(=O)OC)c(C(=O)OC)c1 (stereo not drawn)	x	x	x	3.3µM*	1.9µM*	u
CCOC(=O)[C@H]1[C@H]2COc3ccc(Cl)cc3[C@@H]2N2C(=O)c3ccccc3NC(=O)[C@@]12C	-12%	x	x	u	u	-70*
O=C(CSCc1cnn(-c2ccccc2)c1-n1cccc1)NCc1ccccc1F	x	0%[46.1 µM]	-20%[46.1 µM]	x	x	-76*
CC(=O)c1cc(C(=O)Nc2cccc(C)c2)c2ccccn12	x	x	24%[46.1 µM]	x	x	9
CCOc1ccc2oc(=O)cc(CN3CCN(c4ccccc4)CC3)c2c1	x	-22%[46.1 µM]	-16%[46.1 µM]	x	x	-28
Nn1c(CN2CCCCC2)nc2ccccc2c1=O	-6%	-9%	-3%	2.3µM*	32%	41
Cc1ccc(NS(=O)(=O)c2cccc(C(=O)NCC(c3ccco3)N3CCCCC3)c2)cc1 (stereo not drawn)	x	u	u	12µM*	u	x
CCc1ccc(-c2cc(C(=O)NN3CCOCC3)c3ccccc3n2)cc1	26%	1%	3%	34%	30%	-2
COc1ccc(N2C(=O)C(C)(C)C2c2c(O)ccc3ccccc23)cc1 (stereo not drawn)	u	u	-19%[46.1 µM]	-2%	8.3µM*	-4
C#CCNc1c2c(nc3nnnn13)CCCC2	18%	1%[46.1 µM]	-12%[46.1 µM]	u	23%	44
